# Data as given in publication PMC4336329 (PLoS ONE, 2015).
# About 14,000 (4.5%) of roughly 310,000 compounds showed an effect of 50% or more. The effect is printed as a negative number. Only a selection was taken, and strong results are over-represented in it overall.
# Biological target: human ether-à-go-go-related gene (hERG) potassium channel (human, UniProt Q12809)
# Test: primary screen, population patch clamp on CHO cells stably expressing hERG; higher = less effect of the substance
# 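Note: peak tail current of the secondary pulse compared with the same well before compound.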
# human ether-à-go-go-related gene (hERG) potassium channel, sequence (Q12809 whole entry, looked up): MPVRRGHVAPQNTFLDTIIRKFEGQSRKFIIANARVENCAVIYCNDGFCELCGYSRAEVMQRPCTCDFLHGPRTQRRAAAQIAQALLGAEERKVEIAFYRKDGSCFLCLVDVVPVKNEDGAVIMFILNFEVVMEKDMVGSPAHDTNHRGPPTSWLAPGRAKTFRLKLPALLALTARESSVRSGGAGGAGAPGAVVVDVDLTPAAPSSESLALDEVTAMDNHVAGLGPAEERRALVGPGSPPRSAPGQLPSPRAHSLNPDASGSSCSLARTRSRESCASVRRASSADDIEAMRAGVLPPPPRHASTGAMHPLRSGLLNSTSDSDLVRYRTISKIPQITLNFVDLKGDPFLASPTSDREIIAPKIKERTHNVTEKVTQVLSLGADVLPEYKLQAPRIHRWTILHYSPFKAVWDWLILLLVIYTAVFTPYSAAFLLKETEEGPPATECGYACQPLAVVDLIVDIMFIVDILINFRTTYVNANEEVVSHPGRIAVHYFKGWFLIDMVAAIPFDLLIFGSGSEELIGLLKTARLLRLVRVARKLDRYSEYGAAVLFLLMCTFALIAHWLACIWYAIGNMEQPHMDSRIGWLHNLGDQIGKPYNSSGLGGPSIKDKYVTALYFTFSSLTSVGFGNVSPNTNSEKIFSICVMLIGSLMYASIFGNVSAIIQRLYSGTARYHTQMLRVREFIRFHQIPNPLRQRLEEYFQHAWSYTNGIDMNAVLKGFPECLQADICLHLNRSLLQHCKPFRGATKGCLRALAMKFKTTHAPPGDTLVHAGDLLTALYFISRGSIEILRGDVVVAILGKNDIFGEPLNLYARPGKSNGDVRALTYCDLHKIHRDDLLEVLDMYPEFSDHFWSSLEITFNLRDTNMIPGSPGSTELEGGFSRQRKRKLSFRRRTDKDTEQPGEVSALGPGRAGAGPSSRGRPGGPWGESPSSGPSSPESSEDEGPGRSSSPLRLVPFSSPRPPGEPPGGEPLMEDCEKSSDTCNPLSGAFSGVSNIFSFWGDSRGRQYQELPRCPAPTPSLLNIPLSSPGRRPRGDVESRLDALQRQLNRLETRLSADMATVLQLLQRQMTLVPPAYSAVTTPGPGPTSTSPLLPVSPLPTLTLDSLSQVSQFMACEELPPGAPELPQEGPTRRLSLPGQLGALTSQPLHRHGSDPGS
row,Compound,"hERG current change (%, negative = inhibition) at 10uM"
1,Cl.O=C(CCc1ccc(S(=O)(=O)N2CCOCC2)cc1)N1CCN(Cc2ccc3c(c2)OCO3)CC1,-34.3%
2,Cc1ccc(-c2nc(N(C)C3CCN(C)CC3)c3ccccc3n2)cc1,-24.4%
3,O=C(Oc1ccc(-c2nnco2)cc1)N1CCOCC1,1.23%
4,OCC1(Cc2ccc(F)cc2)CCCN(CCc2ccccc2)C1 (centres unmarked),-45.5%
5,O=C(Nc1cccc(S(=O)(=O)N2CCOCC2)c1)[C@@H]1CCCN1S(=O)(=O)c1ccc(Cl)cc1,-62.8%
6,Nc1nnc(SCC(=O)Nc2cccc(S(=O)(=O)N3CCOCC3)c2)s1,24.1%
7,COc1ccc(C)cc1S(=O)(=O)N1CCCC(C(=O)NC2CC2)C1 (centres unmarked),-0.49%
8,O=C(NCc1ccccc1)C12CN(Cc3ccccc3)CC1C(c1ccc([N+](=O)[O-])cc1)=NO2 (centres unmarked),-67.1%
9,Cc1cccc(S(=O)(=O)C(C#N)c2nc3ccccc3nc2N2CCCC2)c1 (centres unmarked),-18.4%
10,O=C(NCCN1CCOCC1)c1csc2c1CCCCC2,5.21%
11,COc1ccc(S(=O)(=O)N2CCC(C(=O)Nc3ccccc3N3CCCCC3)CC2)cc1OC,3.04%
12,CCCn1c(SCC(=O)NC2CC2)nnc1-c1ccccn1,-2.29%
13,Cc1ccc(S(=O)(=O)N2CCN(S(=O)(=O)N3CCCCCC3)CC2)cc1,20.4%
14,COc1ccc(C2=Nn3c(nnc3-c3ccco3)SC2)cc1,-63.6%
15,CCCN(CC1CC1)C(=S)Nc1ccc(C(C)=O)cc1,0.105%
16,COc1ccc(C(=O)N2CCCC2)cc1,-2.88%
17,COc1ccc(OC)c2c1cc(C(=O)N[C@@H](C)C(=O)N[C@@H](C(=O)O)c1ccccc1)n2C,19.2%
18,CCOC(=O)C1CCN(S(=O)(=O)Cc2ccc(Cl)cc2)CC1,1.25%
19,COc1ccc([N+](=O)[O-])cc1NC(=O)Nc1ccccc1,10.3%
20,CC(NC(=O)c1ccccc1)c1nc2ccccc2n1Cc1ccc(C#N)cc1 (centres unmarked),-68.6%
21,Cc1cccc(C)c1NC(=O)CNC(=O)C(Cc1ccccc1)NC(=O)c1ccccc1 (centres unmarked),13.5%
22,Cc1ccc2c(c1)nnn2C1CCN(CC(=O)Nc2ccc3c(c2)OCCO3)CC1,-55.5%
23,CCc1nnc(SCc2ccc(OC(C)C)cc2)n1N,9.36%
24,O=C(c1cc(COc2c(F)cccc2F)on1)N1CCC(c2ccncc2)CC1,-38.5%
25,CN(C)CCCN(C(=O)c1ccc(S(=O)(=O)N2CCc3ccccc32)cc1)c1nc2c(Cl)cccc2s1.Cl,-27.6%
26,O=S(=O)(Nc1ncccn1)c1ccc(NS(=O)(=O)c2cc(Cl)ccc2Cl)cc1,31.6%
27,O=C(c1ccc(Cl)c(S(=O)(=O)N2CCCCCC2)c1)N1CCCCC1,-20.7%

row,Compound,"hERG current change (%, negative = inhibition) at 10uM"
1,O=C(NCCC1=CCCCC1)c1cc(COc2ccc(F)cc2Cl)on1,10.4%
2,Cc1sc2ncnc(SCC(=O)NC(=O)c3cccn3C)c2c1C,10.8%
3,Cc1nn(C)cc1C(=O)NNC(=S)Nc1ccc(Cl)cc1,12.6%
4,Cc1ccc2c(c1)C1CN(C)CCC1N2C(=O)c1ccc(Br)o1 (centres unmarked),-38%
5,Cc1cc(Cl)ccc1OCC(=O)NNC(=O)C1CCN(c2ncnc3sc(C)c(C)c23)CC1,5.64%
6,COc1ccc(CNC(=O)CN(Cc2ccc(F)cc2)C(=O)c2csnn2)cc1,-70.4%
7,Cn1c(N)c(S(=O)(=O)N2CCCC2)c(=O)n(C)c1=O,26.2%
8,COc1cc(-c2noc(C)c2C#Cc2nccn2C)cc(OC)c1OC,-53.4%
9,Cc1cc(C)c2c(c1)/C(=N/NC(=O)c1cc(C)oc1C)CCC2,6.66%
10,Nc1nc(CN2CCN(c3ccccc3)CC2)nc(N2CCCc3ccccc32)n1,-39.6%
11,CCCCn1nnc(NC(=O)c2ccc(-c3cccc(Cl)c3)o2)n1,-40.8%
12,CCCn1c(CN2CCCCC2CC)nc2c1c(=O)n(C)c(=O)n2C (centres unmarked),-5.14%
13,COC(=O)c1ccsc1NC(=O)CS(=O)(=O)c1ccccc1,-10.1%
14,C=CCN(CC(=O)NCc1ccc(OC)cc1)C(=O)c1csnn1,-16.7%
15,CCOC(=O)C1CCN(C(=O)Cc2ccc(-c3ccccc3)cc2)CC1,-57.7%
16,CC(C)[C@H](NC(=O)c1ccco1)C(=O)N(C)Cc1c(F)cccc1Cl,-32.3%
17,COc1cc(C(=O)N2CCN(S(=O)(=O)c3ccc(C)cc3)CC2)ccc1OCc1c(C)noc1C,-21%
18,Cc1ccc(-c2c[n+](CC(=O)c3ccc(Br)cc3)c3n2CCCCC3)cc1.[Br-],-61.4%
19,COc1cc2nc(/C=C/c3cc(OC)c(OC)c(OC)c3)sc2cc1SC,5.92%
20,CCc1ccccc1Nc1nc(N)nc(COC(=O)CCS(=O)(=O)c2ccccc2)n1,-10.5%
21,CCOCCCNC(=O)c1cn(CC)c2ccc(S(=O)(=O)N3CCCC3)cc2c1=O,-6.08%
22,CCc1ccc(C(=O)NNc2ccc(S(N)(=O)=O)cc2)cc1,9.05%
23,COc1ccc(Cl)cc1NC(=O)CN(C)C(=O)c1ccc(N2CCCCCC2)c([N+](=O)[O-])c1,5.32%
24,Cc1ccc(S(=O)(=O)Nc2c(C(=O)O)[nH]c3ccccc23)c(C)c1,8.39%
25,Cc1cccc(CCNS(=O)(=O)c2cc3c(cc2C)NC(=O)CO3)c1,-34.4%
26,CCC(=O)N1CCN(c2ccc(NC(=O)c3ccc(C#N)cc3F)cc2Cl)CC1,-7.73%
27,COc1ccc(OCc2nnc(SCC(=O)N3CCCc4ccccc43)n2-c2ccc(C)cc2)cc1,-3.12%

row,Compound,"hERG current change (%, negative = inhibition) at 10uM"
1,COc1cccc(CNC(=O)C23CN(Cc4ccccc4)CC2C(c2ccc([N+](=O)[O-])cc2)=NO3)c1 (centres unmarked),-52.1%
2,CC(C)CCCN1CCN=C1N(C)C,8.91%
3,CN(C)CCOCCOc1ccc(Cl)cc1Br.O=C(O)C(=O)O,-42.6%
4,CCOC(=O)Cc1csc(NC(=O)Cc2cccs2)n1,6.28%
5,CCc1nc(N(CC)CC)c2oc3ccccc3c2n1.Cl,-21.1%
6,Cc1ccc(S(=O)(=O)N(C)c2ccc(OC(C)C(=O)N3CCCC3)cc2)cc1C (centres unmarked),-37.6%
7,O=C(CSc1cc(Cl)ccc1Cl)Nc1ccc(N2CCOCC2)cc1,-58.3%
8,CCOC(=O)c1cnc2c(OC)cccc2c1Nc1ccc2c(c1)OCCO2,-56.3%
9,COc1ccc(Nc2nc(N)nc(CN3CCC(Cc4ccccc4)CC3)n2)cc1,-79%
10,COc1ccc(C2/C(=C(\O)c3ccc4c(c3)OCCO4)C(=O)C(=O)N2CCCN(C)C)cc1 (centres unmarked),17%
11,Nc1ccccc1SSc1ccccc1N,27.7%
12,COc1ccc(-c2[nH]ncc2CN2CCC(C(=O)N3CCOCC3)CC2)c(F)c1,5.23%
13,CN(CCCN1CCOCC1)C(=O)c1ccc2nc(Cc3cccc(Cl)c3)oc2c1,-6.26%
14,O=C1OC(CCl)CN1Cc1c(Cl)cccc1Cl (centres unmarked),-0.492%
15,CCn1nc(C)c(/C=N/NC(=O)c2nc3nc(C)cc(C)n3n2)c1C,14.1%
16,COc1ccc(CCN2CC(C(=O)N(C)CCOc3ccccc3)CCC2=O)cc1 (centres unmarked),-57.2%
17,COc1ccc(NCc2nnc(SCC(=O)Nc3ccccc3)n2C)cc1,-12.5%
18,O=[N+]([O-])c1ccc(CSC2=NCCS2)cc1,-15.3%
19,O=C(CNCC1CCCO1)Nc1ccccc1N1CCCCCC1.O=C(O)C(=O)O (centres unmarked),-6.51%
20,Cc1ccc(-n2[nH]c(C)c(C=Nc3ccc(S(=O)(=O)Nc4nccs4)cc3)c2=O)c(C)c1,-35%
21,CCNC(=O)C(=O)N/N=C/c1cc([N+](=O)[O-])ccc1O,4.32%
22,Cc1cc2ncc(-c3cccc(Cl)c3)cn2n1,8.42%
23,O=C(c1cccn2c(=O)c3cc(Cl)ccc3nc12)N1CCN(Cc2ccc3c(c2)OCO3)CC1,-75.2%
24,O=C(N/N=C/c1ccc(O)cc1)/C(=C/c1ccc([N+](=O)[O-])cc1)NC(=O)c1ccccc1,8.54%
25,O=C(COC(=O)C1CC(=O)N(Cc2ccccc2)C1)Nc1ccccc1F (centres unmarked),7.39%
26,CCn1cc(C(=O)NCCCN2CCCC2)c(=O)c2cc(S(=O)(=O)N3CCc4ccccc4C3)ccc21,-8.75%
